High-throughput results (PubChem BioAssay)
An excerpt weighted towards active compounds, which were near 2.2% of everything screened.
Hsp70 act: Hsp70 transcriptional activation, primary screen | activation, % at 10 µM | HeLa Hsp70 promoter luciferase reporter, luminescence; scaled: vehicle 0, proteasome-inhibitor control 100% | 200,000 tested, 0.04% active;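 active = activation above the mean across all tested compounds plus 3 SD, cutoff set per campaign, cut at about 5.5% in these data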
HIF activator: HIF pathway transcriptional activation. 300,000 tested, 0.32% active. AID 1910. activation, % at 7.5 µM (by protocol). U2OS HRE-luciferase reporter, luminescence; normalized: DMSO 0%, desferrioxamine 100%;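 active = mean activation of at least 10% of the iron chelator positive control signal, with at least half of replicates also reaching 10%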
GAA850 FXN act: frataxin GAA850 promoter activation | 360,000 tested, 0.56% active | HEK293 lucGAA850 FXN promoter luciferase reporter, 24 h; percent of 10 µM SAHA response | activation, % at 6 µM;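 active = activation above the average of all compounds screened plus 3 SD, cutoff fixed separately per campaign, cut at about 7.5% in these data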
SMARCA2 act: activators of SMARCA2 function; MG213 cells, MMTV-luciferase reporter, dexamethasone, overnight; activation, % at 9.1 µM; 370,000 tested, 1% active; AID 652017; in the data active = activation above about 7.8%
GalR3 antag: human GalR3 antagonism | O60755 | HEK293 GalR3-CNG cAMP membrane potential fluorescence; galR3 body fused to GalR1 C-terminus | inhibition, % at 3 µM | 360,000 tested, 0.44% active | AID 651719;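 active = inhibition above the screen-wide average plus 3 SD, cut at about 13% in these data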;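 note: forskolin and galanin both at EC90 stimulate the cells; cAMP rise reported by CNG channel membrane potential dye signal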
Target sequence (O60755 1-299 limits assumed): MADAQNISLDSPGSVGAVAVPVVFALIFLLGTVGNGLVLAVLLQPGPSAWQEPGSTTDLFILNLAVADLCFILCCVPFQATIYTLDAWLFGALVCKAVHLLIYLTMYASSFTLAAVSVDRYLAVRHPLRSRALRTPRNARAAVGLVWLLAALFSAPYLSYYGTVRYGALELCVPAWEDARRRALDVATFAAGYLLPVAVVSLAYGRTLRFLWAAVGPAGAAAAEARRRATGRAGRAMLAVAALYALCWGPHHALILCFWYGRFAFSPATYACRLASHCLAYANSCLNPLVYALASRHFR
SMARCA2 conf: confirmation of SMARCA2 (BRM) function activators | activation, % at 9.1 µM | 3,500 tested, 30% active | AID 652260 | MG213 cells, MMTV-luciferase with dexamethasone, luminescence, overnight; MG213 cells expressing E1A, Rb sequestered; DMSO wells 0%, reference activator 100% | shares compounds with SMARCA2 act;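 active = activation above its plate's cutoff, the mean activation of tested wells plus 3 SD, cut at about 7.9% in these data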
GAL4-VP16 Luc: activates GAL4-VP16 luciferase, flagging SMARCA2 activator hits. shares compounds with SMARCA2 act. HEK293 GAL4-VP16 pG5luc reporter, luciferase luminescence; scaled: DMSO wells 0%, SAHA wells 100%. activation, % at 9.1 µM. 3,500 tested, 41% active. AID 686939;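 active = activation above the solvent-only control well mean plus 3 SD, averaged across control plates, cut at about 5.2% in these data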
Of the large screens only hits and unclear results are named; the others gave an inactive call (follow-up assays come after a bar, where shown).

O=C(/C=C/c1ccc(-c2ccccc2)o1)c1ccccc1	SMARCA2 act 12 | SMARCA2 conf 21 | GAL4-VP16 Luc inactive
CC(C)C[C@@H]1COc2cc(Br)ccc2S(=O)(=O)N1Cc1cn(Cc2ccc(Cl)cc2)nn1	none (no result: Hsp70 act, HIF activator, GAA850 FXN act, GalR3 antag)
COc1ccc(/C=N/Nc2nccnc2Cl)cc1	SMARCA2 act 8.7 | SMARCA2 conf inactive | GAL4-VP16 Luc 12
O=C(Nc1ccc2oc(=O)ccc2c1)c1ccco1	SMARCA2 act 8.3 | SMARCA2 conf inactive | GAL4-VP16 Luc inactive
Nn1c(SCC(=O)N2CCOCC2)nnc1-c1cc(-c2ccc(F)cc2)n[nH]1	none (no result: Hsp70 act, HIF activator, GAA850 FXN act, GalR3 antag)
COc1ccc(C2Nc3ccccc3C(=O)N2c2ccc(C)cc2)cc1Cn1cc([N+](=O)[O-])cn1 (stereo not given)	SMARCA2 act 9.8 | SMARCA2 conf inactive | GAL4-VP16 Luc 7.4
CCc1ccc(CCNC(=O)OCCCN2CCC3(CCC(C)CC3)C2=O)cc1 (stereo not given)	none (no result: Hsp70 act, HIF activator, GAA850 FXN act, GalR3 antag)
COC(=O)c1ccc(-c2ccc(/C=N/N3C(=O)C4C5C=CC(C6CC56)C4C3=O)o2)cc1 (stereo not given)	SMARCA2 act 9.0 | SMARCA2 conf inactive | GAL4-VP16 Luc 5.9
O=C(COc1cccnc1[N+](=O)[O-])Nc1cccc(Br)c1	SMARCA2 act 11 (no result: Hsp70 act, HIF activator) | SMARCA2 conf inactive | GAL4-VP16 Luc inactive
O=C1C(NC(=O)N2c3ccccc3C=Cc3ccccc32)CCCCN1Cc1cccc(C(F)(F)F)c1 (stereo not given)	none (no result: Hsp70 act, HIF activator, GAA850 FXN act, GalR3 antag)
Cc1nnc(NC(=O)c2oc3ccccc3c2C)s1	none (no result: Hsp70 act)
CCOc1ccc(C2C(C(=O)c3ccco3)=C(O)C(=O)N2CCCn2ccnc2)cc1 (stereo not given)	none
COc1ccc(C(=O)OCCc2ccc(O)cc2)cc1	SMARCA2 act 9.2 | SMARCA2 conf 8.6 | GAL4-VP16 Luc 11.6
O=C(CSc1ccccc1)Nc1ccc2c(c1)OCO2	none (no result: Hsp70 act)
COC(=O)[C@]12C[C@H](CC(=O)NCc3ccc(C)o3)C(=O)N(Cc3cccc4ccccc34)C1=C[C@H](COCc1ccccc1)O[C@@H]2C	none (no result: Hsp70 act, HIF activator, GAA850 FXN act, GalR3 antag)
CC1CCCN(c2ccc(C(=O)NCc3cccs3)cn2)C1 (stereo not given)	none
CCC1Nc2ccccc2-c2nnc(SC)nc2O1 (stereo not given)	none
Cc1ccc(C)c(C(=O)CN2C(=O)c3ccccc3C2=O)c1	none (no result: Hsp70 act)
Cc1nc2c(C(=O)NCCC(C)C)c[nH]n2c(=O)c1Cl	SMARCA2 act 9.5 | SMARCA2 conf inactive | GAL4-VP16 Luc inactive
Oc1cccc(Nc2ncnc3c2oc2ccccc23)c1	SMARCA2 act 8.3 (no result: Hsp70 act) | SMARCA2 conf 12 | GAL4-VP16 Luc 9.1
CCCCOC(=O)Nc1ccc(N2CCOCC2)cc1	SMARCA2 act 10 | SMARCA2 conf 9.8 | GAL4-VP16 Luc 5.7
C[C@@H](CO)N(Cc1cn(Cc2ccccc2)nn1)S(=O)(=O)c1ccc(F)cc1Br	none (no result: Hsp70 act, HIF activator, GAA850 FXN act, GalR3 antag)
CN(C)CCN(C(=O)c1ccco1)c1nc2cc3c(cc2s1)OCCO3	SMARCA2 act 9.7 (no result: Hsp70 act) | SMARCA2 conf inactive | GAL4-VP16 Luc inactive
CC(C)(C)OC(=O)NCc1cc2c(cc1/C=C/S(=O)(=O)NCc1ccc(F)cc1)OCO2	none (no result: Hsp70 act, HIF activator, GAA850 FXN act, GalR3 antag)
COC(=O)C1CN(Cc2cn(Cc3ccc(C)cc3)nn2)CCS(=O)(=O)N1Cc1ccc(C)cc1 (stereo not given)	none (no result: Hsp70 act, HIF activator, GAA850 FXN act, GalR3 antag)
NC(=O)c1cccnc1Nc1cccc([N+](=O)[O-])c1	SMARCA2 act 13 | SMARCA2 conf 7.8 | GAL4-VP16 Luc 8.6
O=C(CN(CCc1ccccc1)S(=O)(=O)c1ccc(F)cc1)N1CCOCC1	none (no result: Hsp70 act, HIF activator, GAA850 FXN act, GalR3 antag)
Cc1ccc2nc(-c3ccc(NC(=S)NC4CC(C)(C)NC(C)(C)C4)cc3)sc2c1	SMARCA2 act 13 | SMARCA2 conf inactive | GAL4-VP16 Luc 16
CN(C)c1ccc(-c2noc(C3CCN(S(=O)(=O)c4cccc(C(=O)O)c4)CC3)n2)cc1	SMARCA2 act 9.7 | SMARCA2 conf inactive | GAL4-VP16 Luc inactive
Cc1ccc(C)c(C(=O)COC(=O)c2cccc(N3C(=O)c4c(C)nc5ccccc5c4C3=O)c2)c1	SMARCA2 act 14.2 | SMARCA2 conf inactive | GAL4-VP16 Luc inactive
CC(C)c1ccc(/C=C/C2=NNC(=O)CC2)cc1	none
COc1ccc(-n2c(SCC(=O)Nc3ccc(Oc4ccccc4)cc3)nnc2-c2ccc(C)cc2)cc1	none (no result: Hsp70 act, HIF activator, GAA850 FXN act, GalR3 antag)
C/C(=N\NC(=O)c1nnn(-c2nonc2N)c1C)c1ccc(OCc2ccccc2)cc1	SMARCA2 act 14 (no result: Hsp70 act) | SMARCA2 conf inactive | GAL4-VP16 Luc 6.1
Cc1ccc(F)cc1C(=O)N(Cc1ccccn1)CC1CCCO1 (stereo not given)	none (no result: Hsp70 act, HIF activator, GAA850 FXN act, GalR3 antag)
Cc1cc(C)nc(S/C=C/C(=O)c2ccccc2F)n1	SMARCA2 act 14 (no result: Hsp70 act) | SMARCA2 conf inactive | GAL4-VP16 Luc inactive
O=C(O)[C@@H]1[C@@H]2C[C@@H]2CN1c1ncccc1[N+](=O)[O-]	SMARCA2 act 9.9 | SMARCA2 conf inactive | GAL4-VP16 Luc inactive
O=Nc1c2cc(-c3ccccc3)[nH]nc-2c2ccccc12	SMARCA2 act 8.5 | SMARCA2 conf 9.8 | GAL4-VP16 Luc 5.5
Clc1cccc(Cc2c(-c3ccco3)nc3c4ccccc4ccn23)c1	SMARCA2 act 24 (no result: Hsp70 act, HIF activator, GAA850 FXN act) | SMARCA2 conf 12 | GAL4-VP16 Luc 10
CN(C)c1cccc2c(S(=O)(=O)NCC3CCN(C(=O)C(=O)c4cccs4)CC3)cccc12	none (no result: Hsp70 act, HIF activator, GAA850 FXN act)
Cc1cccc(NC(=O)c2nc[nH]c2C(=O)N(C)CCO)c1	none (no result: Hsp70 act, HIF activator, GAA850 FXN act)
CCOC(=O)c1sc(N)c(C(=O)OCC)c1C	SMARCA2 act 22 (no result: Hsp70 act) | SMARCA2 conf inactive | GAL4-VP16 Luc 7.5
Cc1nnc(N/N=C\c2ccc(-c3cccc(C(=O)O)c3)o2)n1N	SMARCA2 act 9.1 | SMARCA2 conf inactive | GAL4-VP16 Luc inactive
COc1ccc(Cn2cc(CN3[C@@H](Cc4ccccc4)COc4cc(Br)ccc4S3(=O)=O)nn2)cc1	none (no result: Hsp70 act, HIF activator, GAA850 FXN act, GalR3 antag)
Nc1nc(CN2CCN(Cc3ccccc3)CC2)nc(Nc2ccc3c(c2)OCCO3)n1	SMARCA2 act 9.2 | SMARCA2 conf 26 | GAL4-VP16 Luc inactive
CCOC(=O)c1cccc(NC(=O)CN(C)S(=O)(=O)c2ccco2)c1	none (no result: Hsp70 act, HIF activator, GAA850 FXN act, GalR3 antag)
CCCCCCC(=O)n1ccc2ccc(-c3ccc4ccn(Cc5ccc(OC)cc5)c4c3)cc21	none (no result: Hsp70 act, HIF activator, GAA850 FXN act, GalR3 antag)
C=C1CCN(C(CC(C)C)C(=O)OC)S(=O)(=O)c2ccccc21 (stereo not given)	none (no result: Hsp70 act)
Cc1cccc(Cn2ncc(Cl)c(Cl)c2=O)c1	SMARCA2 act 10.0 | SMARCA2 conf inactive | GAL4-VP16 Luc inactive
COC(=O)[C@H]1C[C@@]2(Oc3ccc(Br)cc3)c3ccccc3N(C(=O)OC(C)(C)C)[C@H]2N1C(=O)OC(C)(C)C	none (no result: Hsp70 act, HIF activator, GAA850 FXN act, GalR3 antag)
Cc1cc(C)cc(NC(=O)CCN2CC(C)OC(C)C2)c1 (stereo not given)	SMARCA2 act 8.4 | SMARCA2 conf inactive | GAL4-VP16 Luc inactive
O=C(CNC(=O)c1ccccc1C(=O)O)c1ccccc1	SMARCA2 act 8.0 | SMARCA2 conf inactive | GAL4-VP16 Luc inactive
